Bioassay records deposited in PubChem by several laboratories.
BJeLR viability = BJeLR cell viability loss; BJeLR (HRASV12) viability, CellTiter-Glo ATP luminescence, 48 h; inhibition, % (no concentration beside the values); 300,000 tested, 0.17% active; in the data active = inhibition above about 50%; inconclusive = no clear call, values can overlap the other calls
Yp Topo-I inh = blocks Yersinia pestis topoisomerase I activity; activity, % at 10 µM; Y. pestis Topo-I cleavage product accumulation, plate reader; 360,000 tested, 0.064% active; AID 504884; in the data active = activity above about 50%, passing the limit was not always enough; inconclusive = no clear call, values can overlap the other calls
PrPC surface inh = inhibitors of human cell surface prion protein PrPC; inhibition, % at 13.8 µM; 370,000 tested, 0.43% active; P04156; TR-FRET read-out; in the data active = inhibition above about 24%
PrP UTR inh = inhibition of PrP 5' UTR reporter expression; cell-based PrP 5' UTR mRNA reporter, plate reader; inhibition, % (no concentration beside the values); 340,000 tested, 0.35% active; AID 488862; in the data active = inhibition above about 52%
PfHsp40 yeast = restores yeast growth despite PfHsp40 toxicity; S. cerevisiae expressing PfHsp40, growth rescue, ATP luminescence; growth rescue, % at 12.5 µM; 340,000 tested, 0.68% active; AID 504582; in the data active = growth rescue above about 28%, passing the limit was not always enough; inconclusive = no clear call, values can overlap the other calls;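 also: yeast W303a lacking pdr1 and pdr3 grown in galactose medium; growth measured after three days at 30 °C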
CCHFV vOTU inh = blocks the CCHF virus ovarian tumor domain protease | CCHFV vOTU protease, Pep-AMC fluorescence | AID 651958 | inhibition, % at 11.5 µM | 370,000 tested, 0.55% active; in the data active = inhibition above about 30%
PrPC TRFRET cf = confirmation of inhibitors of cell surface human prion protein | shares compounds with PrPC surface inh | cell surface PrPC level, TR-FRET | inhibition, % at 13.8 µM | 1,500 tested, 65% active | AID 743200; in the data active = inhibition above about 25%
LD9 tox = LD9 cell cytotoxicity, PrPc inhibitor counter-screen | inhibition, % at 13.8 µM | 1,500 tested, 29% active | shares compounds with PrPC surface inh | LD9 cells cytotoxicity, luminescence viability; in the data active = inhibition above about 9.5%
Numbers stand for hits; n = inactive; u = inconclusive; x = no result given. Hits are enriched below; roughly 2% of the tested compounds scored in any of these assays.

SMILES | BJeLR viability | Yp Topo-I inh | PrPC surface inh | PrP UTR inh | PfHsp40 yeast | CCHFV vOTU inh | PrPC TRFRET cf | LD9 tox
NC(=S)N/N=C/c1coc2cc(Br)ccc2c1=O | n | n | n | n | n | n | x | x
N/C(=N\OC(=O)COc1ccc2ccccc2c1Br)c1cccnc1 | n | x | 47 | x | x | n | 78 | n
CCOC(=O)c1c2c3c(cccc3n(C)c1=O)C(=O)c1ccccc1-2 | n | n | n | n | n | n | x | x
COc1ccc(NC(=O)Nc2ccc(Cc3ccncc3)cc2)c(OC)c1 | n | n | 26.5 | n | n | n | n | n
CCOC(=O)N/N=C/C=C/c1ccccc1 | n | n | n | n | n | n | x | x
NNC(=O)c1[nH]c2ccc(Br)cc2c1-c1ccccc1 | n | n | n | n | n | n | x | x
CCCCn1c(=O)[nH]c(=O)c2c1nc(Cn1ncc(Cl)c(Cl)c1=O)n2CCC | n | n | 44.5 | n | n | n | 43.4 | 70.9
Nc1nnc(SCc2nc3scc(-c4ccccc4)c3c(=O)[nH]2)s1 | n | n | 26 | n | n | n | 53 | n
Cc1cc(C)nc(NC(=S)N2CCN(c3ccc(Cl)c(Cl)c3)CC2)c1 | x | x | n | x | x | x | x | x
COc1ccc(CCNC(=O)CSc2nn3c(=O)c(C)nnc3s2)cc1OC | n | n | 25 | n | n | n | n | n
Cc1cc2cc(CNC(=O)c3ccco3)ccc2n1C | n | n | n | n | n | n | x | x
Cc1ccc(CNC(=O)c2c(-c3ccccc3Cl)noc2C)cc1 | n | n | n | n | n | n | x | x
O=C(OCc1cn(Cc2ccccc2F)nn1)N1CCCC1 | x | x | n | x | x | n | x | x
CC[n+]1c(/C=C/Nc2ccccc2)sc2ccccc21 | n | n | n | n | n | n | x | x
CCn1c(SCC(=O)N2CCCc3ccccc32)nnc1-c1ccoc1C | n | n | n | n | n | n | x | x
Cc1ccccc1OCCC(=O)Nc1ccc2c(C)cc(=O)oc2c1 | n | n | 38.0 | n | n | n | 26.6 | n
Cc1ccc2[nH]c3c(=S)nc[nH]c3c2c1 | n | n | 129.1 | n | n | n | 147.3 | n
O=P(c1ccccc1)(c1ccccc1)c1cnc2ccccn12 | x | x | n | x | x | x | x | x
CCN(CC)c1ncnc2ccc(Br)cc12 | n | n | 39.2 | n | n | n | 41.5 | n
O=C(NC(=S)Nc1ccccc1Br)C1CC1 | n | n | n | n | n | n | x | x
CC[C@H](C)[C@@H]1NC(=O)CNC(=O)c2csc(n2)[C@H](C(C)(C)O)OC(=O)C(C)(C)[C@H](CCCC(C)(Cl)Cl)OC(=O)c2csc1n2 | x | x | 34.2 | x | x | n | 25.6 | n
COc1ccc2c(c1OC)C(=O)OC2C1c2c(cc3c(c2OC)OCO3)CCN1C (stereo not given) | n | n | n | n | n | n | x | x
O=C(NC1CCCCN(Cc2cccc(Cl)c2)C1=O)c1ccccc1 (stereo not given) | x | x | n | x | x | n | x | x
CC(C(=O)O)N1c2cccc3cccc(c23)S1(=O)=O (stereo not given) | n | n | n | n | n | n | x | x
N/C(=N\OC(=O)COc1ccc(Br)cc1Cl)c1ccccn1 | n | n | n | n | n | n | x | x
SMILES | BJeLR viability | Yp Topo-I inh | PrPC surface inh | PrP UTR inh | PfHsp40 yeast | CCHFV vOTU inh | PrPC TRFRET cf | LD9 tox
COc1ccc2[nH]c3c(NCCC4=CCCCC4)ncnc3c2c1 | u | n | 41.4 | n | n | n | 39.8 | 21.7
C/C(=N\N(Cc1ccccc1)c1ccccc1)c1cccnc1 | n | n | n | n | n | n | x | x
COC(=O)C[C@@H]1CC[C@H]2[C@H](COc3ccc(NC(=O)Nc4cccc(C#N)c4)cc3C(=O)N2C)O1 | x | x | n | x | x | n | x | x
CCOC(=O)N1CCN(C(=O)COc2ccc3ccccc3c2Br)CC1 | n | n | 50 | n | n | n | 79 | n
Cc1cc(C)c(-c2csc(NC(=O)/C=C/c3cccs3)n2)c(C)c1 | n | n | 44.8 | n | n | n | 41.3 | n
COc1ccc(C(=O)NNC(=O)CSc2nc(C(C)C)nc3ccccc23)cc1 | n | n | 80.5 | n | n | n | 101.1 | n
COc1ccc(-c2cc(C(=O)NN=C/C(C)=C/c3ccccc3)[nH]n2)cc1 | x | x | 25 | x | x | n | n | n
C=C[C@@]1(C)CC(=O)[C@]2(O)[C@@]3(C)[C@@H](O)CCC(C)(C)[C@@H]3[C@H](O)[C@H](OC(C)=O)[C@@]2(C)O1 | n | n | 34 | n | n | n | 26 | n
CCOc1ccc(/C(O)=C2\C(=O)C(=O)N(c3cc(C)on3)C2c2ccccc2OC)cc1 (stereo not given) | n | n | 35 | n | n | n | 55 | n
Cc1nnc(SCc2nc3scc(-c4ccccc4)c3c(=O)[nH]2)s1 | n | n | n | n | n | n | x | x
COC(=O)C1=CC(=O)C=C(OC)[C@@]12Oc1cc(C)cc(OC)c1C2=O | x | x | 58.6 | x | x | n | n | 97.7
Cc1ccccc1OCC(=O)Nc1ccc(Cc2ccncc2)cc1 | n | n | 24.9 | n | n | n | n | n
CCN(C[C@H]1N[C@@](Cc2ccccc2)(C(=O)OC)[C@H]2C(=O)N(C)C(=O)[C@@H]12)S(=O)(=O)c1ccc(C(F)(F)F)cc1 | x | n | n | n | n | n | x | x
O=CN1CCN(C(=O)C2CCN(c3ncnc4c3sc3cccc(F)c34)CC2)CC1 | x | x | n | x | x | n | x | x
COc1cc(/C=C\C(=O)NCc2ccc3c(c2)cc(C)n3C)cc(OC)c1OC | n | n | 68.0 | n | n | n | n | n
CC1=C(/C=C/C(C)=C/C=C/C(C)=C\C(=O)O)C(C)(C)CCC1 | n | n | n | n | n | n | x | x
CCc1nc(SCC(=O)Nc2nc3c(s2)CCCC3)c2ccccc2n1 | n | n | 29.9 | n | n | n | 72.1 | n
CCCCCCCCNS(=O)(=O)/C=C/c1ccc(OC)cc1CNC(=O)OC(C)(C)C | x | x | n | x | x | n | x | x
CCCOc1ccc(C2NC(=S)NC(C)=C2C(=O)c2ccccc2)cc1OC (stereo not given) | n | n | 49.6 | n | n | n | 53.0 | n
CCCCn1c(NC(=O)c2ccc(F)cc2)c(C#N)c2nc3ccccc3nc21 | n | x | x | x | x | x | x | x
Cc1ccc(OC2CCN(C(=O)[C@@H](Cc3ccccc3)NC(=O)[C@H]3O[C@@H](n4ccc(=O)[nH]c4=O)[C@H](O)[C@@H]3O)CC2)cc1 | x | x | n | x | x | n | x | x
O=C(NCCc1ccccn1)c1ccc(OC2CCN(CCc3ccccc3)CC2)cc1 | n | n | 45 | n | n | n | n | n
CCOC(=O)C(CC)Sc1cc(C)nc2ccc(OC)cc12 (stereo not given) | n | n | 31.8 | n | n | n | 60.2 | n
N/C(=N\OC(=O)COc1ccc2ccccc2c1Br)c1ccccn1 | n | n | 59 | n | n | n | 84 | n
COc1ccc(/C(O)=C2/C(=O)C(=O)N(c3ccccn3)C2c2ccc(F)cc2)cc1 (stereo not given) | n | n | n | n | n | n | x | x
O=[N+]([O-])c1ccc(CSc2nnc(-c3cccc(Cl)c3)n2Cc2ccco2)cc1 | x | x | n | x | x | n | x | x
CCOC(=O)COc1cc(Br)c(/C=N/Nc2ccccc2)cc1OC | n | n | 61.1 | n | n | n | 64.2 | n
CN(C)c1ccc(C(=O)NC2CCCCN(Cc3cccc(Cl)c3)C2=O)cc1 (stereo not given) | x | x | n | x | x | n | x | x
Nc1nc(=O)n(C2CC(O)C(CO)O2)cc1Cl (stereo not given) | x | x | n | x | x | n | x | x
CCC(C#Cc1ccccc1)NCc1ccc(OC)cc1OC (stereo not given) | x | x | n | x | x | x | x | x
